The whole screen tested about 5,500 compounds, of which about 2,000 (36%) were called active. Another 18% or so got no clear call; they are omitted. No stated cut-off is given here; in the data, active means normalized growth mostly below about 0.91 (no sharp cut-off); inconclusive means no clear call, values can overlap the other calls; inactive means mostly above about 0.92. This is one part of the list.
Experiment: chemical genetic growth profiling, strain panel (AID 1159580);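 further: tested at 20 µM; growth read once vehicle control cultures reached saturation at 30 °C; 1 = growth at the plate median or of vehicle wells; lower values mean less growth of the strain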
Settings: growth OD

Measured: normalized growth

CC1(C)C(=O)[C@@H]2O[C@@H]2[C@@]2(C)C1C[C@@H](O)[C@]1(C)C2CC[C@@]2(C)[C@H](c3ccoc3)OC(=O)C3OC321 (some centres not stated)
inactive: S. cerevisiae deletion strains, locus YJL187C, strain SWE1, active compounds read low 0.994 | S. cerevisiae deletion strains, locus YJR043C, strain POL32, active compounds read low 0.998 | S. cerevisiae deletion strains, locus YJR066W, strain TOR1, active compounds read low 0.926 | S. cerevisiae deletion strains, locus YKL009W, strain mrt4, active compounds read low 1.02 | S. cerevisiae deletion strains, locus YKL068W, active compounds read low 0.993 | S. cerevisiae deletion strains, locus YKL085W, strain MDH1 (second series), active compounds read low 0.997 | S. cerevisiae deletion strains, locus YKL085W, strain MDH1, active compounds read low 0.997 | S. cerevisiae deletion strains, locus YKL160W, strain elf1, active compounds read low 0.998 | S. cerevisiae deletion strains, locus YKR001C, strain vps1, active compounds read low 0.979 | S. cerevisiae deletion strains, locus YKR026C, strain gcn3, active compounds read low 0.995 | S. cerevisiae deletion strains, locus YKR091W, strain srl3, active compounds read low 0.992 | S. cerevisiae deletion strains, locus YLL001W, strain dnm1, active compounds read low 0.99 | S. cerevisiae deletion strains, locus YLL026W, active compounds read low 0.99 | S. cerevisiae deletion strains, locus YLL041C, strain sdh2, active compounds read low 0.999 | S. cerevisiae deletion strains, locus YLR027C, strain aat2, active compounds read low 0.984 | S. cerevisiae deletion strains, locus YLR039C, strain RIC1, active compounds read low 1.11 | S. cerevisiae deletion strains, locus YLR058C, strain SHM2, active compounds read low 0.997 | S. cerevisiae deletion strains, locus YLR102C, strain apc9, active compounds read low 0.987 | S. cerevisiae deletion strains, locus YLR113W, strain HOG1, active compounds read low 1.01 | S. cerevisiae deletion strains, locus YLR221C, strain rsa3, active compounds read low 0.999 | S. cerevisiae deletion strains, locus YLR258W, strain gsy2, active compounds read low 1.02 | S. cerevisiae deletion strains, locus YLR262C, strain YPT6 (second series), active compounds read low 0.973 | S. cerevisiae deletion strains, locus YLR268W, strain sec22, active compounds read low 0.987 | S. cerevisiae deletion strains, locus YLR320W, strain mms22, active compounds read low 0.998 | S. cerevisiae deletion strains, locus YLR330W, strain CHS5, active compounds read low 1 | S. cerevisiae deletion strains, locus YLR342W, strain FKS1 (second series), active compounds read low 0.992 | S. cerevisiae deletion strains, locus YLR342W, strain FKS1, active compounds read low 0.999 | S. cerevisiae deletion strains, locus YLR357W, strain rsc2, active compounds read low 0.968 | S. cerevisiae deletion strains, locus YLR370C, strain arc18, active compounds read low 0.995 | S. cerevisiae deletion strains, locus YLR371W, strain rom2, active compounds read low 0.982 | S. cerevisiae deletion strains, locus YLR384C, strain iki3, active compounds read low 1.02 | S. cerevisiae deletion strains, locus YLR418C, strain cdc73, active compounds read low 0.919 | S. cerevisiae deletion strains, locus YML016C, strain PPZ1, active compounds read low 1.01 | S. cerevisiae deletion strains, locus YML032C, strain rad52, active compounds read low 0.994 | S. cerevisiae deletion strains, locus YML120C, strain ndi1, active compounds read low 1 | S. cerevisiae deletion strains, locus YML124C, strain tub3, active compounds read low 0.996 | S. cerevisiae deletion strains, locus YMR058W, strain fet3, active compounds read low 1 | S. cerevisiae deletion strains, locus YMR078C, strain ctf18, active compounds read low 0.994 | S. cerevisiae deletion strains, locus YMR125W, strain sto1, active compounds read low 1 | S. cerevisiae deletion strains, locus YMR129W, active compounds read low 1 | S. cerevisiae deletion strains, locus YMR205C, strain PFK2, active compounds read low 0.999 | S. cerevisiae deletion strains, locus YMR223W, strain ubp8, active compounds read low 0.979 | S. cerevisiae deletion strains, locus YMR231W, strain pep5, active compounds read low 0.98 | S. cerevisiae deletion strains, locus YMR263W, strain SAP30, active compounds read low 0.974 | S. cerevisiae deletion strains, locus YMR307W, strain GAS1, active compounds read low 0.938 | S. cerevisiae deletion strains, locus YNL067W, strain RPL9B, active compounds read low 0.982 | S. cerevisiae deletion strains, locus YNL071W, strain lat1, active compounds read low 0.998 | S. cerevisiae deletion strains, locus YNL183C, strain NPR1, active compounds read low 0.951 | S. cerevisiae deletion strains, locus YNL209W, strain ssb2, active compounds read low 1.01 | S. cerevisiae deletion strains, locus YNL233W, strain BNI4, active compounds read low 0.99 | S. cerevisiae deletion strains, locus YNL248C, strain rpa49, active compounds read low 0.991 | S. cerevisiae deletion strains, locus YNL250W, strain rad50, active compounds read low 0.982 | S. cerevisiae deletion strains, locus YNL271C, strain bni1, active compounds read low 0.989 | S. cerevisiae deletion strains, locus YNL298W, strain CLA4, active compounds read low 0.971 | S. cerevisiae deletion strains, locus YNL307C, strain MCK1, active compounds read low 0.967 | S. cerevisiae deletion strains, locus YNL322C, strain KRE1 (second series), active compounds read low 1 | S. cerevisiae deletion strains, locus YNR049C, strain mso1, active compounds read low 1.01 | S. cerevisiae deletion strains, locus YNR052C, strain pop2, active compounds read low 0.964 | S. cerevisiae deletion strains, locus YOL006C, strain TOP1, active compounds read low 0.992 | S. cerevisiae deletion strains, locus YOL012C, strain htz1 0.956 | S. cerevisiae deletion strains, locus YOL147C, strain pex11, active compounds read low 0.988 | S. cerevisiae deletion strains, locus YOR001W, strain rrp6, active compounds read low 1.02 | S. cerevisiae deletion strains, locus YOR061W, strain CKA2, active compounds read low 1.01 | S. cerevisiae deletion strains, locus YOR069W, strain VPS5, active compounds read low 1 | S. cerevisiae deletion strains, locus YOR070C, strain gyp1, active compounds read low 0.992 | S. cerevisiae deletion strains, locus YOR080W, strain dia2, active compounds read low 0.988 | S. cerevisiae deletion strains, locus YOR083W, strain WHI5, active compounds read low 0.992 | S. cerevisiae deletion strains, locus YOR106W, strain vam3, active compounds read low 0.995 | S. cerevisiae deletion strains, locus YOR136W, strain idh2, active compounds read low 0.975 | S. cerevisiae deletion strains, locus YOR144C, strain elg1, active compounds read low 0.985 | S. cerevisiae deletion strains, locus YOR184W, strain ser1, active compounds read low 0.978 | S. cerevisiae deletion strains, locus YOR231W, strain MKK1, active compounds read low 0.983 | S. cerevisiae deletion strains, locus YOR265W, strain rbl2, active compounds read low 0.983 | S. cerevisiae deletion strains, locus YOR270C, strain vph1, active compounds read low 0.946 | S. cerevisiae deletion strains, locus YOR290C, strain snf2, active compounds read low 0.968 | S. cerevisiae deletion strains, locus YOR316C, strain cot1, active compounds read low 0.992 | S. cerevisiae deletion strains, locus YPL051W, strain arl3, active compounds read low 0.986 | S. cerevisiae deletion strains, locus YPL078C, strain atp4, active compounds read low 1.01 | S. cerevisiae deletion strains, locus YPL106C, strain sse1, active compounds read low 1 | S. cerevisiae deletion strains, locus YPL240C, strain hsp82, active compounds read low 1.01 | S. cerevisiae deletion strains, locus YPL256C, strain CLN2, active compounds read low 0.952 | S. cerevisiae deletion strains, locus YPR119W, strain clb2, active compounds read low 0.982 | S. cerevisiae deletion strains, locus YPR141C, strain kar3, active compounds read low 0.992 | S. cerevisiae deletion strains, locus YPR163C, strain tif3, active compounds read low 0.979 | S. cerevisiae deletion strains, locus YPR167C, strain met16, active compounds read low 0.982 | S. cerevisiae deletion strains, strain wtn01, active compounds read low 0.999 | S. cerevisiae strains, strain wild type, active compounds read low 0.994

Reference: PubChem BioAssay AID1159580 (chemical genetic matrix, 2015)
